Results as given in PubChem BioAssay AID504660 (National Center for Advancing Translational Sciences (NCATS), 2011).
Where “and” joins values, the source holds several entries; their conditions need not be identical. Equal values may be shown once. The campaign covered roughly 360,000 compounds. About 3,700 (1%) were called active. Rule as the data show it: active = activation above about 30%; inactive = the rest. Shown is part of a subset that was picked to be rich in actives. Some structures have more than one record in an assay (separate samples or runs), and their calls can disagree.

Molecular target: D(1A) dopamine receptor (Homo sapiens) (UniProt P21728)
Experiment: Allosteric Agonists of the Human D1 Dopamine Receptor: qHTS; also: 0% is about no effect
Details: HEK293 T-REx D1 cells, calcium flux, agonist mode; at 2 µM; stronger effect = higher value
Outline: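 Agonism was scored from calcium flux recorded over 180 s (1 read/s) after pintool compound addition, following a 10-cycle baseline. Cells were inducible force-coupled HEK293 TREx D1, plated overnight at 30 C and loaded with no-wash calcium dye.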

Chain of D(1A) dopamine receptor (Homo sapiens) (P21728 whole entry, looked up): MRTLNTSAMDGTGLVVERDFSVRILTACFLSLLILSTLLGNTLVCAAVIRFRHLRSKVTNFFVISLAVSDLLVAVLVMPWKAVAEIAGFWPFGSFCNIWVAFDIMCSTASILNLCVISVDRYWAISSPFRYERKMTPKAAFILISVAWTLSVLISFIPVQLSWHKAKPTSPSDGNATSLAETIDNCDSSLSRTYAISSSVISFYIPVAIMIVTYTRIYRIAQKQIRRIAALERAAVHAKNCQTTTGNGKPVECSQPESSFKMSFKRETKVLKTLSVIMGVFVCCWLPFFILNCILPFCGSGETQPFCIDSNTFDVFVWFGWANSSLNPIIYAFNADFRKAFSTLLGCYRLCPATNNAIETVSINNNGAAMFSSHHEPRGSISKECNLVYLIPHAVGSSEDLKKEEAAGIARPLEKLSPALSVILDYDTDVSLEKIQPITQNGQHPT

| SMILES | activation |
| --- | --- |
| O=C(CCc1ccccc1)Nc1ccc(NC(=O)C2CC2)nc1 | 5.75% (inactive) |
| CC1(c2ccc3ccccc3c2)NC(=O)N(CC(N)=O)C1=O (centres undefined) | 3.93% (inactive) |
| Cc1cc(C(=O)Nc2cccc(C(F)(F)F)c2)c2c(C)nn(-c3cccc(F)c3)c2n1 | 19.5% (inactive) |
| CN(c1ccccc1)c1ccc(/C=c2\s/c(=C(/C#N)C(=O)C(C)(C)C)n(Cc3ccco3)c2=O)cc1 | 86% (active) |
| CCNC(=O)CC1C(=O)N(c2ccc(F)cc2)C(=O)N1Cc1ccc(C)cc1 (centres undefined) | -1.09% (inactive) |
| O=C(c1ccc(Br)cc1)N(Cc1cccs1)c1ccc(F)cc1 | 9.82% (inactive) |
| O=C(O)CCCCCCCCc1cn(CN2C(=O)c3ccccc3C2=O)nn1 | 2.36% (inactive) |
| CC(=O)c1c(Nc2ccccc2)sc(C(=O)c2ccccc2)c1C | 5.07% (inactive) |
| N#C/C=C(/c1ccc(F)cc1)N1CCOCC1 | 5.96% (inactive) |
| O=C(CNC(=O)c1ccc(Cl)cc1Cl)OC(C(=O)Nc1cc(C(F)(F)F)ccc1Cl)c1ccccc1 (centres undefined) | 6.6% (inactive) |
| Cc1ccccc1CN1C(=O)c2ccccc2Sc2ccc(C(=O)NCCCN3CCOCC3)cc21 | 16.6% (inactive) and 53.8% (active) |
| CCn1cc(CN2CCC(C(=O)Nc3cccc(-c4cccc(Cl)c4)c3)CC2)cn1 | 10.6% (inactive) |
| CC(NC(=S)Nc1ccc(S(N)(=O)=O)cc1)c1ccc2c(c1)OCO2 (centres undefined) | 3.07% (inactive) |
| Cc1ccc(NC(=O)c2ccc(CN3CC(=O)N4CCCCC4C3=O)cc2)c(Cl)c1 (centres undefined) | 1.1% (inactive) |
| COc1ccc(C(=O)C2CCCN(Cc3cccn3-c3ccccn3)C2)c(C)c1 (centres undefined) | 34% (active) |
| CCOc1ccc(CNC(=O)c2cc(-c3ccc(Cl)s3)nc3ccccc23)cc1 | 36.4% (active) |
| CCOc1ccc(NC(=O)CC2C(=O)N(c3cccc(OC)c3)C(=O)N2C2CCCCC2)cc1 (centres undefined) | 2.76% (inactive) |
| Cc1ccc(C)n1-c1nnc(N2CCC(C(=O)NCc3ccc(F)cc3)CC2)s1 | 2.04% (inactive) |
| Cc1ccccc1OCc1ccc(-c2nc(C#N)c(N3CCCCC3)o2)o1 | 1.07% (inactive) |
| CSCCC(NC(=O)COc1ccccc1)C(=O)OCCOc1ccc(F)cc1 (centres undefined) | 2.91% (inactive) |
| CN(C)c1ccc(/C=C2\NC(=S)N(Cc3ccccc3)C2=O)cc1 | 203% (active) |
| CC(=O)N1CCN(C(=O)c2cc(-c3ccc(Cl)s3)nc3ccccc23)CC1 | -0.053% (inactive) |
| CC(C)CCn1cnc2c1c(=O)n(CC(=O)NC(N)=O)c(=O)n2Cc1ccccc1 | 1.24% (inactive) |

| SMILES | activation |
| --- | --- |
| Cc1cc(=O)c2cc(C(=O)Nc3cccc(C)c3C)ccc2[nH]1 | -0.195% (inactive) |
| Cn1nnnc1SCCNCc1ccc(Cl)c(Cl)c1 | -0.329% (inactive) |
| Cc1ccc(NC(=O)C2CCCN2S(=O)(=O)c2cccc3cccnc23)c(C)c1 (centres undefined) | -0.331% (inactive) and 2.62% (inactive) |
| CC/C(=N\NC(=S)NC(C)C)c1ccc(OC(F)F)cc1 | 0.526% (inactive) |
| COc1cc(-c2cc3n(C)c(C)c(CCC(=O)Nc4ccc(F)cc4)c(=O)n3n2)cc(OC)c1OC | 0.314% (inactive) |
| Cc1ccc(-n2c(SCC(=O)Nc3cccc(F)c3)nc3c(oc4ccccc43)c2=O)cc1C | 4.64% (inactive) |
| Cc1cc(Br)ccc1NC(=O)Cn1cnc2sc(C)c(S(=O)(=O)N3CCN(C)CC3)c2c1=O | 2.4% (inactive) |
| CCc1cccc(NC(=O)CN(c2ccc(C)c(C)c2)S(=O)(=O)c2ccsc2C(=O)OC)c1 | 3.48% (inactive) |
| COc1cc(CNC2CCCCC2)c(Br)cc1OC1CCCC1 | 10.2% (inactive) |
| O=C(c1cc(COc2ccc(F)cc2F)on1)N1CCOCC1 | 2.85% (inactive) |
| Cc1ccc(-n2ncc3c(N4CCC(C(N)=O)CC4)ncnc32)cc1 | -2.06% (inactive) |
| O=C(CCOc1ccccc1)N(Cc1cccnc1)c1nc2ccc(Cl)cc2s1 | 2.39% (inactive) |
| COc1ccc(/C=C(\C#N)C(=O)ONC2=NCCCCC2)cc1 | 4.53% (inactive) |
| COc1ccc(-c2noc(CSc3nc4ccc(C)cc4[nH]3)n2)cc1 | 5.23% (inactive) |
| Cc1cccc(NC(=O)C2CCN(S(=O)(=O)c3c(C)noc3/C=C/c3ccco3)CC2)c1 | 1.4% (inactive) |
| O=C(Nc1cccc(-c2cccc(Cl)c2)c1)C1CCN(C2CCC2)CC1 | 33.2% (active) |
| COc1ccc(S(=O)(=O)c2c(Nc3cccc(Cl)c3)sc(C(=O)c3ccccc3)c2N)cc1 | 75.8% (active) |
| CN(C)CCCN(C(=O)c1ccc(S(=O)(=O)N2CCCCCC2)cc1)c1nc2ccc(Br)cc2s1 | 42.8% (active) |
| O=C1/C(=C/c2coc3ccc(O)cc3c2=O)SC(=S)N1c1ccccc1 | 5.55% (inactive) |
| O=C(CCc1ccccc1)Nc1ncc([N+](=O)[O-])s1 | 30.3% (active) |
| CC(C)N(Cc1ccccc1)C(=S)Nc1ccc(OC(F)F)cc1 | 15.8% (inactive) |
| COc1ccc(C(=O)CSc2c(C(C)C)cnc3c2c(=O)n(C)c(=O)n3C)cc1 | 2.45% (inactive) |
| O=C(NCCCN1CCOCC1)c1cc(-c2ccccc2F)no1 | 2.58% (inactive) |

| SMILES | activation |
| --- | --- |
| COc1ccc(C(=O)NC(=S)N2CCNC(=O)C2CC(=O)OC(C)C)cc1 (centres undefined) | 2.67% (inactive) |
| CCC(C(=O)Nc1ccc(C(C)C)cc1)c1ccccc1 (centres undefined) | 75.7% (active) |
| Cc1nn(C)c(C)c1Sc1ccccc1N | 37.1% (active) |
| Cc1c(CCOC(=O)c2cc([N+](=O)[O-])ccc2Cl)sc[n+]1CCCCS(=O)(=O)[O-] | 2.52% (inactive) |
| O=C(COc1ccc(NC(=O)c2ccccc2[N+](=O)[O-])cc1)c1ccc(F)cc1 | 3.67% (inactive) |
| COc1ccc(N2CCN(C(=O)CSCc3nc(-c4ccccc4Cl)oc3C)CC2)cc1 | 7.67% (inactive) |
| COc1ccc(C(=O)NCCCN2CCOCC2)cc1Br | 5.3% (inactive) |
| CCOc1ccc(C(=O)Nc2nccs2)cc1[N+](=O)[O-] | 6.87% (inactive) |
| Cn1c(=O)c(=O)n(C)c2cc(NC(=O)c3ccccc3Br)ccc21 | 0.667% (inactive) |
| CN(C)CCCn1c(SCc2ccc(Cl)cc2)nnc1-c1ccncc1 | 0.237% (inactive) |
| O=C(OCCN=C1NS(=O)(=O)c2ccccc21)c1cccc([N+](=O)[O-])c1 | 3% (inactive) |
| COc1ccc(-c2nc3sc(CCNC(=O)C(C)(C)C)c(C)n3n2)cc1 | 3.98% (inactive) |
| Cc1ccc(C)c(N2CCN(CCCNC(=O)Nc3ccc(Cl)cc3)CC2)c1 | 65.5% (active) |
| C=CCC(NC(=O)Cc1ccccc1)C(=O)NCCC (centres undefined) | -1.62% (inactive) |
| O=C(Nc1ccc2nc(SCC(=O)N3CCCc4ccccc43)sc2c1)c1ccc(F)cc1 | 5.54% (inactive) |
| Cc1cc(C)cc(NC(=O)N(C)Cc2ccccc2)c1 | 2.04% (inactive) |
| Cn1c(=O)c2c(SCC(=O)N3CCc4ccccc43)nc(-c3ccc(Cl)cc3)nc2n(C)c1=O | 0.75% (inactive) |
| O=C(/C=C/c1ccc(OCc2c(F)cccc2Cl)cc1)N1CCOCC1 | 59.7% (active) |
| N#Cc1c(-c2cccs2)nc(SCC(=O)c2ccc(Br)cc2)[nH]c1=O | 27.1% (inactive) |
| Cc1ccc2nc(N3C(=O)C(O)=C(C(=O)c4ccco4)C3c3cccc(O)c3)sc2c1 (centres undefined) | 7.96% (inactive) |
| Fc1ccc(-n2ncc3c(Nc4ccc(Oc5ccccc5)cc4)ncnc32)cc1 | 0.314% (inactive) |
| O=C1CCCc2cc(S(=O)(=O)N3CCCC(C(=O)NCc4ccccc4)C3)ccc2N1 (centres undefined) | 1.11% (inactive) |
| CCN(Cc1ccccc1)C(=O)Cc1ccc(OC)c(S(=O)(=O)N2CCOCC2)c1 | 3.33% (inactive) |

| SMILES | activation |
| --- | --- |
| Cn1nnc(NC(=S)NC(=O)c2ccccc2)n1 | 4.22% (inactive) |
| COc1ccc(CNC(=O)c2ccc(NC(=O)N3CC4CCCN4c4ccccc43)cc2)cc1 (centres undefined) | 0.101% (inactive) |
| CCOc1ccc(CN2CCCN(C)CC2)cc1 | 1.05% (inactive) |
| S=C(Nc1ccc(Br)cc1Cl)NC1CCN(Cc2ccccc2)CC1 | 30.9% (active) |
| O=C(O)c1c(CNCc2cccc(F)c2)c2ccccc2n1Cc1ccccc1 | -1.09% (inactive) |
| O=C(NCc1nnc(C(=O)Nc2ccc(C(F)(F)F)cc2Cl)o1)c1ccccc1 | -0.686% (inactive) |
| Fc1cnc(N2CCOCC2)nc1NCc1ccccc1 | 1.23% (inactive) |
| Cc1ccc(CN2CCC(CNC(=O)c3cnn(-c4ccc(C)cc4)c3C3CCN(C(=O)OC(C)(C)C)CC3)CC2)cc1 | 33.1% (active) |
| O=C(CSc1ncc(CO)n1Cc1ccc(Cl)cc1)NCc1ccc(F)cc1 | -0.41% (inactive) |
| CC(C)(C)c1ccc(Oc2ccc(N)cc2)cc1 | 5.93% (inactive) |
| CCOc1cc(/C=C(\C#N)C(=O)Nc2ccccc2C)ccc1OCc1cc(=O)n2nc(CC)sc2n1 | 5.19% (inactive) |
| CN(C)CCCNC(=S)N1CCN(c2nc(-c3ccccc3)cs2)CC1 | 32.3% (active) |
| COc1cc(NC(=O)c2ccccc2NS(=O)(=O)c2ccc(Cl)s2)cc(OC)c1 | 32.7% (active) |
| CCNS(=O)(=O)c1cc(-c2nnc(Nc3cccc(C(F)(F)F)c3)c3ccccc23)ccc1C | 4.19% (inactive) |
| O=C(COC(=O)c1c2c(nc3ccccc13)CCCC2)c1ccc(Br)s1 | 8.91% (inactive) |
| Cn1nnnc1Sc1ncnc2scc(-c3ccccc3[N+](=O)[O-])c12 | 1.58% (inactive) |
| Cc1cc(C)c(S(=O)(=O)N2CCC(C(=O)OCc3c(C)noc3C)CC2)c(C)c1 | 45.3% (active) |
| CCOC(=O)c1c(NC(=O)NC(C)(C)C)sc2c1CCN(C)C2 | 3.08% (inactive) |
| CC(C)(C)C(=O)/C(C#N)=C/c1ccc(O)cc1 | 6.88% (inactive) |
| O=C(NNC(=S)NC(=O)c1cn(-c2ccccc2)nc1-c1ccccc1)c1ccncc1 | 6.27% (inactive) |
